# Measured values reported in PubChem BioAssay (EPA / NIEHS).
# Inconclusive results are not listed. Activity calls are given as the source filed them. How the source made its calls: active means hit-call score of the fitted dose curve at least 0.9, where 1 is the maximum; inconclusive means response in the unintended direction; inactive means score below 0.9.
# Biological target: Cellular tumor antigen p53 (Homo sapiens) (UniProt P04637)
# Test: TOX21_p53_BLA_p2_ratio: Tox21 HCT-116 p53 Agonism Beta-lactamase Assay, Ratio, Phase 2 (AID 2283592)
# Source text: TOX21_p53_BLA_p2 is a cell-based, single-readout assay that uses HCT116, a human intestinal cell line, […] in a 1536-well plate.TOX21_p53_BLA_p2_ratio is an assay readout measuring reporter gene via receptor activity and designed using inducible reporter (beta lactamase induction) detected with GAL4 b-lactamase reporter gene. The signal is derived from the ratio of cleaved (ch2) to uncleaved (ch1) reporter gene substrate used as the measure of target activity.Data from the assay component TOX21_p53_BLA_p2_ratio was analyzed into 1 assay endpoint. This assay endpoint, TOX21_p53_BLA_p2_ratio, was analyzed in the positive analysis fitting direction relative to DMSO as the negative control and baseline of activity. Using a type of inducible reporter, gain-of-signal activity can be used to understand changes in the reporter gene as they relate to the gene TP53. Furthermore, this assay endpoint can be referred to as a primary readout, because this assay has produced multiple assay endpoints and this ratio serves a reporter gene function to understand target activity. To generalize the intended target to other relatable targets, this assay endpoint is annotated to the DNA binding intended target family, where the subfamily is tumor suppressor.
# Thawing Method: Place 14 mL of pre-warmed thaw medium into a 15 mL of conical tub. Remove the vial of cells to be thawed from liquid nitrogen and thaw rapidly by placing at 37C in a water bath with gentle agitation for 1-2 minutes. Decontaminate the vial by wiping with 70% ethanol before opening in a biological safety cabinet. Transfer the vial contents drop-wise into 14 mL of thaw medium in a sterile 15-mL conical tub. Centrifuge cells at 900 rpm for 4 minutes and resuspend in thaw medium. Transfer contents to the T75 tissue culture flask containing Thaw Medium and place flask in a humidified 37C/5% CO2 incubator. Switch to growth medium at first passage.Propagation Method: Aspirate medium, rinse once in DPBS, add 0.25% Trypsin/EDTA and swirl to coat the cell evenly. Add an equal volume of Growth Medium to inactivate Trypsin after 2-3 minutes incubation at 37C. Centrifuge cells at 900 rpm for 4 minutes and resuspend in growth medium. Cell should be passage or fed at least twice a week.Assay Protocol: Harvest cells from culture in growth medium and resuspend in assay medium. 2.2 Dispense 4000 cells/5 uL/well into 1536-well black/clear bottom plates using a Multidrop dispenser. After the cells were incubated at 37C for 5 hours, 23 nL of compounds dissolved in DMSO were transferred to the assay plate by a PinTool resulting in a 217-fold dilution. Incubate the plates for 16 hours at 37C, 5% CO2. Add 1 uL of 6X LiveBLAzer FRET B/G (CCF4-AM) Substrate Mixture to each well using a BioRAPTR dispenser and incubate the plates at room temperature for 2 hours. Measure fluorescence intensity at 460 and 530 nm emission and 405 nm excitation by an Envision detector. Data is expressed as the ratio of 460nm/530nm emissions. Add 4 uL of Cell-titer Glo to each well using BioRAPTR and incubate the plates at room temperature for 2 hours. Measure fluorescence intensity by a VewLux plate reader.
# Chain of Cellular tumor antigen p53 (Homo sapiens) (P04637 whole entry, looked up): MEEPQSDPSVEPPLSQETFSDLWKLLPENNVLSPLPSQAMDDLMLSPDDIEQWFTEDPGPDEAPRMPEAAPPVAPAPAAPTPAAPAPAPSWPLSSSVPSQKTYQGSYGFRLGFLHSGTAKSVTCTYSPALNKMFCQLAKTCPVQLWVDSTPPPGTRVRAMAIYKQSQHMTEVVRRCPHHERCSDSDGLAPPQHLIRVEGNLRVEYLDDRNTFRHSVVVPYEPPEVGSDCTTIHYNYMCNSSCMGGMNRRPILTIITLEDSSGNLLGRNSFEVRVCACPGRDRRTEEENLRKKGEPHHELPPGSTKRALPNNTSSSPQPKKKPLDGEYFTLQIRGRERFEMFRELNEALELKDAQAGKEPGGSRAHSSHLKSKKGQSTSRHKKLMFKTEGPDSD
SMILES,outcome,AC50
CC=Cc1ccc2c(c1)OCO2,inactive,
CCc1cc(OC)c(C[C@@H](C)N)cc1OC,inactive,
C[N+](C)(C)C,inactive,
CC1CCC(=O)O1 (stereo not given),inactive,
S=C=NCc1ccccc1,inactive,
CC(=O)Nc1cc([As](=O)(O)O)ccc1O,inactive,
CCOC(=O)c1ncn2c1CN(C)C(=O)c1c(I)cccc1-2,inactive,
SCc1ccccc1,inactive,
Cc1cccc2sc3nncn3c12,inactive,
CC(=O)C=Cc1ccc2c(c1)OCO2,,18.1 µM (active)
CC(Cl)C(=O)O (stereo not given),inactive,
CC(=O)C(Cl)(Cl)Cl,,1.29 µM (active)
O=C1OC2(c3cc(Br)c(O)cc3Oc3c2cc(Br)c(O)[c]3[Hg])c2ccccc21 (stereo not given),inactive,
CSc1ccc(C(=O)C(C)(C)N2CCOCC2)cc1,inactive,
CC(C)CC(C)N (stereo not given),inactive,
CN(C)c1ccc(N)cc1,,72 µM (active)
CCOC(=O)NC(=S)Nc1ccccc1NC(=S)NC(=O)OCC,,59.6 µM (active)
CC(C)CCCCCCCOP(=O)(Oc1ccccc1)Oc1ccccc1,inactive,
CNCC(=O)c1ccc(O)c(O)c1,inactive,
Nc1cc(Cl)ccc1O,,49.9 µM (active)

SMILES,outcome,AC50
Cc1ncc(C[n+]2csc(CCO)c2C)c(N)n1,inactive,
O=C(Nc1ccccc1)N(Cc1ccc(Cl)cc1)C1CCCC1,inactive,
NC(=O)CS(=O)C(c1ccccc1)c1ccccc1 (stereo not given),inactive,
Oc1cc(Cl)ccc1Cl,inactive,
Cc1nnc2n1-c1sc(CCc3ccc(CC(C)C)cc3)cc1C(c1ccccc1Cl)=NC2C (stereo not given),,31 µM (active)
CCCN(CCCl)c1c([N+](=O)[O-])cc(C(F)(F)F)cc1[N+](=O)[O-],inactive,
CCC(Cl)[N+](=O)[O-] (stereo not given),inactive,
BrCBr,inactive,
CC[C@H]1[C@@H]2C[C@H]3[C@@H]4N(C)c5ccccc5[C@]45C[C@@H](C2C5O)N3[C@@H]1O (stereo not given in full),inactive,
CCCCCCC(=O)CCCCCC/C=C/C[C@@H](O)[C@H](O)[C@@](N)(CO)C(=O)O,inactive,
O=[N+]([O-])c1ccc(Oc2ccc(C(F)(F)F)cc2[N+](=O)[O-])cc1,inactive,
CN(C)CCc1c[nH]c2ccc(O)cc12,inactive,
BrCCCCCCBr,inactive,
CCCC(C)(COC(N)=O)COC(N)=O,inactive,
FC(Cl)(Cl)Cl,inactive,
Nc1cc(Cl)ccc1Cl,inactive,
CC(=O)Oc1ccc2c3c1O[C@H]1[C@@H](OC(C)=O)C=C[C@H]4[C@@H](C2)N(C)CC[C@@]341,inactive,
Cn1cc[n+](C)c1 (tested in a mixture with another compound),inactive,
N#CC(C#N)=Cc1ccc(O)c(O)c1,inactive,
OC(Cn1cncn1)(c1ccc(F)cc1)c1ccccc1F (stereo not given),inactive,
